# Source: PubChem (National Center for Advancing Translational Sciences (NCATS))
# Hits are enriched below; roughly 21% of the tested compounds scored in any of these assays.
# Shiga toxin inh – A qHTS for Small Molecule Inhibitors of Shiga Toxin; inhibition, % at 38.7 µM; 290,000 tested, 9.2% active; Vero cells, Shiga toxin protein synthesis inhibition reporter; in the data active means inhibition mostly above about 28%, no sharp cut-off; inactive means mostly below about 43%; further: 0% is about no effect
# CHX counter – Cycloheximide Counterscreen for Small Molecule Inhibitors of Shiga Toxin; cell reporter, cycloheximide protein synthesis inhibition counterscreen; max response, %; 300,000 tested, 12% active; AID 2314, 2010; in the data active means max response mostly above about 13%, no sharp cut-off; inactive means mostly below about 14%; further: read at 38.3 µM for the half of the compounds with a filed dose; 0% is about no effect
# Pf growth 48h – Primary qHTS for delayed death inhibitors of the malarial parasite plastid, 48 hour incubation; P. falciparum luciferase growth in erythrocytes, 48 h; Potency, µM (series often up to 28.7 µM), without a hit: at the top dose activity change, negative = inhibition, usual class: inhibitors; 310,000 tested, 5.9% active; AID 504832, 2011; further: potency means the concentration at half of the fitted maximal effect; on the % scale 0 is the no-effect control and ±100 the full control effect
#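 In quantitative HTS format, infected erythrocytes bearing luciferase-reporter parasites were treated for a single generation at 37 C. Luminescence after adding detection reagent served as the growth measure.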
# Giardia FBPA inh – qHTS Assay for Inhibitors of Fructose-1,6-bisphosphate Aldolase from Giardia Lamblia | A8B2U2 | purified Giardia FBPA | Potency, µM (titrated, usually from 59.6 µM), for the others: at the top dose activity, negative = inhibition, hits mostly inhibitors | 290,000 tested, 0.71% active; further: potency means the concentration at half of the fitted maximal effect; on the % scale 0 is the no-effect control and ±100 the full control effect; nearly all actives have a fitted effect of over 55% in size
# Target sequence (A8B2U2 whole entry, looked up): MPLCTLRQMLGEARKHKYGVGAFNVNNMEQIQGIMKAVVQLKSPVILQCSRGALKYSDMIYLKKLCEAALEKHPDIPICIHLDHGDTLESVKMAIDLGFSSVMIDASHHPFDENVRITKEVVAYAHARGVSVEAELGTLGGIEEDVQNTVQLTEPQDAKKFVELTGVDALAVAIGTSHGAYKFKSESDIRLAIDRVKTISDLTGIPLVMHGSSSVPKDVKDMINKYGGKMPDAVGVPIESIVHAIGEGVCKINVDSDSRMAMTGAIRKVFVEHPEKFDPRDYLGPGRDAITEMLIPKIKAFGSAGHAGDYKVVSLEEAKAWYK
#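 40 nM FBPA preincubated 10 min at RT with compound (up to 57.5 uM final), then substrate plus GAPDH/TPI/NAD/arsenate coupling and diaphorase/resazurin added. Fluorescence read after 20 min at RT, 525/598 nm.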
# Pf growth 96h – Primary qHTS for delayed death inhibitors of the malarial parasite plastid, 96 hour incubation; P. falciparum luciferase reporter growth, 96 h; AID 504834, 2011; Potency, µM (doses to about 28.7 µM), for the others: at the top dose activity change, negative = inhibition, actives largely listed as inhibitors; 320,000 tested, 6.9% active; further: potency means the concentration at half of the fitted maximal effect; on the % scale 0 is the no-effect control and ±100 the full control effect
#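 Plates of compound plus infected erythrocytes (2% hematocrit, 0.05% parasitemia final) incubate 96 hours, 37 C, 5% CO2. Detection reagent added; reduced luminescence from the parasites' luciferase reporter flags inhibition.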
# NS1 function inh – qHTS Assay for Inhibitors of Influenza NS1 Protein Function. Potency, µM (top dose mostly 46.1 µM), without a hit: at the top dose activity, positive = more growth. 270,000 tested, 0.4% active. AID 2326, 2010; calls by dose curve; further: potency means the concentration at half of the fitted maximal effect; actives are rising curves; nearly all actives have a fitted effect of over 50% in size
#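 Read-out: OD600 growth recovery of NS1-expressing budding yeast. Cells grown overnight at 30C in -URA glucose medium, washed, resuspended and diluted 1:100 in 2% galactose assay medium, pH 6.0. Same strain lacking NS1 served as positive control.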
# * marks the source's active call; other numbers are inactive results; u = inconclusive; x = not tested or not shown. Unless noted, the call rests on the fitted dose curve; in most records, active means well fitted curve in the direction sought with a large enough effect; inconclusive means small, poorly fitted or top-dose-only effect, or another doubt; inactive means no such curve, though single readings can be large; an effect the other way counts as inactive or inconclusive.
SMILES,Shiga toxin inh,CHX counter,Pf growth 48h,Giardia FBPA inh,Pf growth 96h,NS1 function inh
CCN(CC(=O)NC1CCS(=O)(=O)C1)S(=O)(=O)c1ccc(Cl)cc1C(F)(F)F (configuration not stated),x,x,7.0%,x,-15.2%,x
CCC(=O)Oc1ccc(-c2cnc3ccccc3n2)cc1,60.2,31.6*,27.9%,-3.2%,317.2%,-43.3%
CC1CCCCN1Cc1ccc(N)cc1 (configuration not stated),10.1,-4.0,-7.3%,-0.3%,0.104µM*,10.2%
COc1ccc(/C=C/C(=O)NC(=S)NNC(=O)c2cccnc2)cc1OC,32.1,2.5,-3.2%,u,30.3%,12.3%
CCOc1cc(/C=C\[N+](=O)[O-])ccc1OCC(=O)N1CCOCC1,-7.2,-1.8,u,-0.7%,u,x
c1ccc2oc(NC3=NCN(CC4CCCO4)CN3)nc2c1 (configuration not stated),81.4*,28.7*,112.1%,0.7%,x,4.2%
O=C(Nc1nc(-c2ccccc2)cs1)c1ccco1,121.7*,88.9*,81.5%,-16.8%,3.4%,-48.6%
CCOC(=O)c1c(S(=O)(=O)NCC(=O)Nc2cc(C)ccc2C)c(C)n(C)c1C,13.8,-3.2,-25.8%,-0.7%,-16.9%,-20.8%
CCC(C)(C)n1nnnc1C(c1cc2cc(C)ccc2[nH]c1=O)N1CCCC1 (configuration not stated),-9.7,-1.2,0.0%,-19.8%,14.7µM*,-5.5%
COc1ccc2c(c1)CCc1cnc(N)nc1-2,19.4,11.8*,29.9%,-20.9%,u,-0.7%
COc1ccc(-c2cc(C(F)F)nn2-c2ccc(S(N)(=O)=O)cc2)cc1F,x,x,0.0%,0.3%,3.9%,x
COc1ccc2c(c1)nc(NCCCO)n2Cc1ccccc1,-12.8,1.2,56.1%,-0.6%,33.6%,-0.1%
Cc1ccc(/C(O)=C2\C(=O)C(=O)N(C)C2c2ccccc2[N+](=O)[O-])cc1 (configuration not stated),x,36.9*,56.5%,4.3%,63.3%,-6.7%
Cc1ccc(CC2C(=O)N(c3cc(C)ccc3C)C(=O)C2C)cc1 (configuration not stated),-5.0,-2.2,38.6%,-1.5%,u,-20.9%
CCNC(=S)N1CCN(Cc2ccccc2)CC1,-16.9,-2.5,5.3%,u,12.8%,2.0%
CCOc1ccc(-c2[nH]ncc2-c2ccc(Cl)cc2)c(O)c1,-19.9,-5.1,8.28µM*,15.3%,3.29µM*,-0.6%
CN1CCS/C1=C/C=C1/SC(=S)N(Cc2ccccc2)C1=O,12.9,26.3*,u,u,-9.5%,24.7%
COc1cc(OC)cc(C(=O)N/N=C/c2ccc(OC)c(COc3ccc4ccccc4c3)c2)c1,-8.2,1.6,56.0%,-4.6%,u,u
COc1ccc(-c2cc(C(=O)Nc3c(C)n(C)n(-c4ccccc4)c3=O)c3ccccc3n2)cc1OC,16.1,0.9,u,13.9%,23.3%,-20.6%
Cc1cc(C(=O)N/N=C2/CC(C)CC(C)(C)C2)c(C)o1 (configuration not stated),77.0*,31.2*,-1.7%,-7.5%,2.4%,-4.0%
CCOC(=O)CC1C(=O)NCCN1C(=O)c1ccc(Cl)c(Cl)c1 (configuration not stated),-4.5,-5.0,x,6.1%,34.4%,-4.7%
CC(C)CC(=O)Nc1ccc2c(c1)nc(CCN1CCCCC1)n2C,-12.3,-5.1,u,-12.6%,13.1µM*,1.6%
COc1ccc(Cn2c(O)c(/C=N/NC(=O)c3ccccc3O)c(=O)[nH]c2=O)cc1,19.6,13.0*,-1.7%,u,4.7%,20.0%
Cc1cccc(OCCOCCN2CCNCC2)c1C,-4.9,-1.6,-8.7%,-3.8%,-25.6%,7.6%
C=C1CCN(C(CC(C)C)C(=O)O)S(=O)(=O)c2ccccc21 (configuration not stated),-4.1,6.0,x,5.2%,x,x
SMILES,Shiga toxin inh,CHX counter,Pf growth 48h,Giardia FBPA inh,Pf growth 96h,NS1 function inh
CCCCNc1c(-c2ccc(SC(C)CC)c(OC)c2)nc2ccc(C)cn12 (configuration not stated),x,x,3.29µM*,x,u,x
CSc1ccccc1OCc1cc(C(=O)NCc2csc(C(C)C)n2)no1,14.6,16.9*,u,x,55.2%,-4.1%
CC(C)(CO)NCc1c(OCc2ccc(Cl)cc2)ccc2ccccc12,x,-7.5,u,-13.4%,4.15µM*,-24.1%
COc1ccc(N(C(=O)CNC(=O)c2ccco2)C(C(=O)NC2CCCC2)c2ccco2)cc1 (configuration not stated),24.7,-2.8,7.1%,10.4%,3.9%,3.5%
C/C(=N\NC(=O)c1cc(C)oc1C)c1ccc2ccccc2c1,22.8,17.1,9.8%,-7.7%,57.7%,2.8%
COc1ccc(CCn2c(N)c(C#N)c3nc4ccccc4nc32)cc1OC,-30.3,6.6,5.86µM*,u,56.2%,-8.6%
Cc1ccc(C(=O)NCCNc2ccc(Cl)cc2[N+](=O)[O-])o1,12.7,-1.7,u,1.1%,u,-20.4%
Cn1c(=O)c2c(nc(CN3CCN(C(=O)c4ccco4)CC3)n2Cc2ccccc2)n(C)c1=O,-8.2,-1.6,10.4µM*,2.2%,u,-2.7%
Cc1ccccc1C(=O)c1cccn1CC(=O)NCC(C)c1ccccc1 (configuration not stated),-3.8,-4.5,15.4%,-2.3%,-14.0%,-11.7%
COc1ccc(/C=C2\SC(=S)N(CCC(=O)NCCCn3ccnc3)C2=O)cc1,15.9,17.9*,u,x,u,1.5%
Cc1ccc2cc(/C=N/Nc3nc4ccccc4[nH]3)c(Cl)nc2c1,93.2*,54.8*,0.738µM*,2.8%,u,13.8%
Cc1ccc(C)c(SCC(=O)NCc2ccco2)c1,9.5,1.2,u,0.4%,u,-13.9%
O=C(Nc1ccccc1)C(Cl)C(=O)c1ccccc1 (configuration not stated),x,36.1*,1.3%,-12.2%,-18.0%,-135.6%
C=CCn1c(CCNC(=O)c2cccs2)nnc1SCC(=O)Nc1cccc(C(C)=O)c1,13.1,-0.4,0.1%,-1.3%,9.28µM*,-11.4%
CC[C@H](C)Cc1cn([C@@H](CCCCN)C(=O)NCCCCCCCCCCC(=O)N2CCNCC2)nn1,x,x,11.7µM*,x,u,x
CCc1ccccc1NC(=O)N[C@@H](C)C(=O)O,71.3,-2.6,7.2%,-0.6%,9.28µM*,7.0%
COc1ccc(CCC(C)Nc2ccccc2F)cc1 (configuration not stated),-9.7,1.7,4.4%,-14.6%,u,4.2%
CS(=O)(=O)NCCCNc1ccc(C(F)(F)F)cc1[N+](=O)[O-],19.4,14.8,u,0.3%,91.9%,3.4%
O=C(Nc1ccccc1OC(=O)c1ccc(Cl)cc1)c1ccc(Cl)cc1,33.9*,36.5*,u,3.3%,u,-3.4%
COc1cc(Cl)cc(CN2CCC(CCC(=O)NC3CC3)CC2)c1OC,-0.8,-1.3,u,11.3%,13.1µM*,u
